# Screening data from PubChem.
# Rab9 promoter act = qHTS Assay for Rab9 Promoter Activators. Huh7 Rab9 promoter-luciferase reporter, luminescence, 24 h. Potency, µM (series often up to 9.22 µM), for the others: top-dose activation, negative = inhibition, actives largely listed as activators. 320,000 compounds, 2.8% hits. AID 485297, 2010; further: % of control where 0% means no effect; nearly all actives have a fitted effect of over 60% in size
#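 Quantitative HTS format; Huh7 Rab9-luciferase reporter cells (1500/well) receive compound 2 h post-plating, incubate 24 h at 37 °C, then get luciferase reagent for 10 min before luminescence reading.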
# ELG1 genotox = qHTS screen for small molecules that induce genotoxicity in human embryonic kidney (HEK293T) cells expressing luciferase-tagged ELG1 | HEK293T ELG1-luciferase reporter, luminescence, 16 h | Potency, µM (highest dose often 46 µM), for inactives: at the highest dose activity change, positive = activation, most hits filed as activators | 330,000 compounds, 1.3% hits; further: % of control where 0% means no effect; nearly all actives have a fitted effect of over 60% in size
#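 DMSO vehicle served as control against compound-treated ELG1-luciferase HEK293T cells; exposure lasted 16 hr at 37 °C and 5% CO2, followed by ONE-Glo luminescence detection after 30 min.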
# NPC1 promoter act = qHTS Assay for NPC1 Promoter Activators; Huh7 NPC1 promoter luciferase reporter, 24 h; Potency, µM (titrated, usually from 9.22 µM), for the others: at the top dose activation, hits mostly activators; 320,000 compounds, 2.4% hits; further: % of control where 0% means no effect; nearly all actives have a fitted effect of over 60% in size
#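 Luminescence from an NPC1 promoter-driven luciferase reporter in stably transfected Huh7 cells was measured after 24 h compound treatment at 37 °C, followed by 10 min ambient incubation with luciferase detection reagent.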
# FLuc modulator = qHTS profiling assay for firefly luciferase inhibitor/activator using purifed enzyme and Km concentrations of substrates (counterscreen for miR-21 project); purified FLuc, Km substrates, luminescence inhibition; 360,000 compounds, 6.9% hits; AID 588342, 2011; Potency, µM (doses to about 57.5 µM), without a hit: top-dose activity change, negative = inhibition, most hits filed as inhibitors; Luciferin 4-monooxygenase (Photinus pyralis), P08659;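 further: plate controls were vehicle for no effect and reference inhibitor for full effect; nearly all actives have a fitted effect of over 55% in size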
# Target sequence (P08659 whole entry, looked up): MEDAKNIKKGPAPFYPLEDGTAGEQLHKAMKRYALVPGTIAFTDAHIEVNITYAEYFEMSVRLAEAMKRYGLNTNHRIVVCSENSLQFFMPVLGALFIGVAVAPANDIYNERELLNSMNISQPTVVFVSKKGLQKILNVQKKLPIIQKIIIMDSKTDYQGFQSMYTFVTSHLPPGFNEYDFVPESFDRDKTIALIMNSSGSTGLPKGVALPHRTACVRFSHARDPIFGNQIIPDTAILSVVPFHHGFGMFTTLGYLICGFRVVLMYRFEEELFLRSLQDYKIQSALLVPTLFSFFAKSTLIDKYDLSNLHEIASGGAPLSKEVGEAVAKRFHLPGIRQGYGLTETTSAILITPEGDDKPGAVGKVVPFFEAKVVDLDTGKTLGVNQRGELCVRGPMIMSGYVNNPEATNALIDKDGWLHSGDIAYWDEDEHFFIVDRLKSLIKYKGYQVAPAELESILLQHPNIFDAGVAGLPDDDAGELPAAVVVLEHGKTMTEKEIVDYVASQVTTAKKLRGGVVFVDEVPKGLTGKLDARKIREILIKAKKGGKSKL
#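 Purified P. pyralis luciferase (10nM final) with 10uM D-luciferin and 10uM ATP (Km levels) in 50mM Tris acetate pH 7.5, 10mM Mg acetate, 0.01% Tween-20, 0.05% BSA; qHTS 6-point titration, ~60 µM downward; luminescence read.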
# SMN2 splice enh = qHTS Assay for Enhancers of SMN2 Splice Variant Expression | HEK293 SMN2-luciferase splicing reporter, luminescence, 30-36 h | Potency, µM (top dose mostly 46.1 µM), without a hit: at the top dose activity change, positive = activation, most hits filed as activators | 210,000 compounds, 2.8% hits; further: % of control where 0% means no effect; nearly all actives have a fitted effect of over 55% in size
#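 qHTS luciferase splicing reporter: luminescence rises when SMN2 exon 7 is included in transfected HEK293 cells. Compound exposure lasted 30-36 h at 37C, with 4.5 mM final sodium butyrate as control, followed by a ONE-Glo read.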
# Active calls of the source: *; ? = inconclusive; / = no result shown; [ ] = another dose, or the depositor's remark. The list is not random: actives were taken first. Their share in the collection is about 7.5%. The call rests on the fitted dose curve; in most records, active means well fitted curve in the direction sought with a large enough effect; inconclusive means small, poorly fitted or top-dose-only effect, or another doubt; inactive means no such curve, though single readings can be large; an effect the other way counts as inactive or inconclusive. Potency means the concentration at half of the fitted maximal effect.
SMILES,Rab9 promoter act,ELG1 genotox,NPC1 promoter act,FLuc modulator,SMN2 splice enh
Cc1ccc(Sc2cnc3ccccc3n2)cc1,3.55µM*,2.59µM*,?,6.75µM*,?
COc1ccc(N2CCN(CCNC(=O)c3c(C)cc(=O)oc3C)CC2)cc1,-1.0%,0.5%,0.7%,-2.6%,-7.1%
CCCCCNC(=O)c1ccc2c(c1)ncn2-c1cccc(C)c1,/,/,/,-11.2%,/
COCCNC(=O)/C(C#N)=C/c1ccc(C(=O)O)cc1,0.4%,-1.8%,-2.6%,3.5%,-1.7%
O=C(COc1ccccc1)NCCc1csc(-c2cccc(F)c2)n1,/,/,/,-1.3%,/
COc1ccc2c(c1)C(=NN)c1cc(OC)ccc1-2,?,3.7%,28.8%,10.7µM*,-10.0%
Cc1ccc(-c2nc3ccccc3c(=O)n2O)cc1,-3.8%,-4.9%,7.5%,0.9%,/
O=C(Nc1ccccc1C(=O)O)c1cccc(NC(=O)c2ccco2)c1,13.0%,-1.5%,3.7%,15.1µM*,/
O=C(C1CCN(S(=O)(=O)N2CCOCC2)CC1)N1CCN(Cc2ccc3c(c2)OCO3)CC1,-4.4%,-3.9%,-2.9%,0.1%,-18.1%
Cc1cccc(-c2cc3c(N=O)c4ccccc4c-3n[nH]2)c1,1.26µM*,?,0.708µM*,0.536µM*,3.16µM*
C(=N\N=C\c1cccs1)/c1cccs1,2µM*,5.5%,?,2.13µM*,?
COc1ccc(CCNC(=O)c2nnn(-c3ccc4c(c3)OCCO4)c2N)cc1OC,-4.5%,9.7%,13.2%,19µM*,/
Cc1ccc(CSc2nnc(-c3ccccn3)n2C)cc1,?,?,26.1%,?,12.9%
CCOC(=O)c1cc(-c2cccc(C(F)(F)F)c2)nc2nc(SC)[nH]c(=O)c12,-2.4%,-5.9%,-2.0%,12µM*,4.7%
CCOC(=O)C1CCCN(C(=O)CN2C(=O)c3ccccc3C2=O)C1 (stereo not given),17.6%,-6.4%,-0.9%,0.4%,17.8%
CC(=O)c1ccc(NC(=O)c2cnsn2)cc1,1µM*,?,2µM*,12µM*,/
Cc1csc2c(N3CCCCC3)ncnc12,19.4%,10.4%,?,13.5µM*,/
O=C(COC(=O)C1CCC1)NCc1ccc(Cl)cc1Cl,2.1%,12.0%,-0.2%,16.9µM*,/
COc1ccc(CCNC(=O)c2cnn3c(C(F)F)cc(C)nc23)cc1OC,-5.7%,5.3%,1.2%,1.3%,-17.1%
CCn1cc(Br)c(C(=O)Nc2ccc(F)c(Cl)c2)n1,2.82µM*,?,2.24µM*,16.9µM*,10.6%
CN1CCN(C(=O)c2cc(Cl)ccc2NC(=O)c2ccc(Cl)cc2Cl)CC1,3.2%,0.3%,-2.4%,1.1%,/
CCN(CC(=O)NCc1ccc(Cl)cc1)C(=O)/C=C/c1ccc(Cl)c([N+](=O)[O-])c1,1.6%,-6.3%,12.9%,9.53µM*,/
CC(=O)Nc1nc(C)c(-c2csc(Nc3cccc([N+](=O)[O-])c3)n2)s1,-17.3%,-11.8%,-10.9%,-11.8%,-32.9%
C[C@H](CO)N1C[C@H](C)[C@@H](CN(C)S(=O)(=O)c2ccccc2)Oc2c(NS(=O)(=O)c3ccccc3)cccc2C1=O,/,-1.0%,/,/,/
O=[N+]([O-])c1ccc(N=NN(CCO)CCO)cc1,-0.3%,1.6%,-6.1%,5.8%,-18.9%
SMILES,Rab9 promoter act,ELG1 genotox,NPC1 promoter act,FLuc modulator,SMN2 splice enh
O=C1CNC(=O)/C(=C\c2ccccc2)N1,-0.9%[1.84 µM],-0.4%,-8.9%,3.2%,/
N/C(=N\OC(=O)c1ccc(Br)cc1)c1ccncc1,?,?,?,4.78µM*,?
O=C(Cc1cccs1)Nc1nnc(SCC(=O)N2CCCCC2)s1,-2.3%,-7.2%,-1.3%,1.1%,23.5%
Cc1ccc(-c2nnc(SCc3cccc(C#N)c3)o2)cc1,/,/,/,?,-9.9%
COc1ccccc1/C=C/C(=O)NCC(=O)N/N=C/c1ccc2c(c1)OCO2,-6.5%,0.8%,-3.9%,?,-9.9%
COc1cc(O)cc2cc3c(c(O)c12)C(=O)CC(C)(O)O3 (stereo not given),16.9%,-11.9%,?,?,/
O=C(Nc1ccccc1Cl)Nc1cccnc1Cl,-1.4%,-11.2%,7.5%,?,-71.8%
